Among all 340,000 compounds or so, about 280 (0.082%) were called active. The sample holds actives, similar compounds and a random draw of the others, so the mix is not that of the screen.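 The calls were made as follows: active = percent activation above the mean of all tested compounds plus 3 SD (cut at about 19% in these data); inactive = the rest.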
These compounds were tested against cAMP-dependent protein kinase type I-alpha regulatory subunit (Bos taurus) + cAMP-dependent protein kinase catalytic subunit beta (Mus musculus) (UniProt P00514+P68181) (assay: activators of PKA-R1A holoenzyme, primary screen, biochemical, fluorescence polarization, Cy5-IP20, bovine R1A, mouse PKAc (AID 504707;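 also: higher means more PKAc released from R1A so a rise in polarization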)). Details: PKA-R1A dissociation, at 11.4 µM, hits give high values, scaled: DMSO 0%, 113 µM cGMP 100%.

Row | SMILES | activation
1 | O=C(CNC(=O)N1CC(=O)Nc2ccccc21)Nc1ccc(Br)cc1F | -0.99% (inactive)
2 | C[C@H](CO)N1C[C@H](C)[C@@H](CN(C)Cc2ccc3c(c2)OCO3)OCc2cnnn2CCCC1=O | -8.89% (inactive)
3 | CC1CCCC(NC(=O)COC(=O)c2ccccc2C(=O)N(C)C2CCCCC2)C1C (centres undefined) | 4.19% (inactive)
4 | Cc1cc(C)c(C#N)c(SCC(=O)NN2CC(=O)N(c3ccccc3F)CC2=O)n1 | -8.96% (inactive)
5 | Cc1ccc(CCNC(=O)c2ccc3nc4ccccc4c(=O)n3c2)cc1 | 1.64% (inactive)
6 | COc1ccc(NC(=O)c2cc(=O)[nH]c3ccccc23)cc1S(=O)(=O)N1CCOCC1 | 3.45% (inactive)
7 | Cc1ccc2nsnc2c1NC(=O)c1ccccc1[N+](=O)[O-] | -6.39% (inactive)
8 | Cn1ncc2c(NNC(=O)Cc3cccc4ccccc34)ncnc21 | -20.9% (inactive)
9 | COc1cc(Br)c(-c2sc(Nc3ccccc3)n[n+]2-c2ccccc2)cc1OC | -4.44% (inactive)
10 | CC(=O)Nc1ccc2c3c(ccc([N+](=O)[O-])c13)CC2 | 1.42% (inactive)
11 | COCCn1c(SCC(=O)Nc2ccc(F)cc2F)nc2c(c1=O)SCC2 | -3.58% (inactive)
12 | Cc1cccc(C(=O)OCC(=O)Nc2sccc2C(N)=O)c1C | 3.56% (inactive)
13 | COC(=O)[C@H]1Cc2cnoc2C[C@]1(C)C(=O)O | 4.79% (inactive)
14 | CC1(C)NC(=O)N(CC(=O)Nc2ccc(-c3ccccc3)cc2)C1=O | -8.93% (inactive)
15 | O=C(Nc1ccc2c(c1)[C@@H]1C[C@@H](CC(=O)N3CCCCC3)O[C@@H](CO)[C@@H]1O2)NC1CCCCC1 | 19.6% (active)
16 | CC(C)CC1C(=O)N(Cc2cn(Cc3ccco3)nn2)CCS(=O)(=O)N1Cc1ccc(-c2ccc(Cl)c(Cl)c2)cc1 (centres undefined) | -7.28% (inactive)
17 | COc1ccc(S(=O)(=O)N2CCC(C(=O)NCCC(=O)NCCc3cccc(F)c3)CC2)cc1 | -4.12% (inactive)
18 | CCOc1ccc(NC(=O)CN(C)C(=O)Cn2c(=O)cnc3ccccc32)cc1OCC | -7.12% (inactive)
19 | Cc1cccc(N(CC(=O)N2CCCC2)S(C)(=O)=O)c1C | -6.73% (inactive)
20 | CC(C)n1ncc2c(C(=O)N3CCN(Cc4cccs4)CC3)cc(C3CC3)nc21 | 1.11% (inactive)
21 | C[C@H](CO)N1C[C@H](C)[C@@H](CN(C)S(=O)(=O)c2ccc(Oc3ccccc3)cc2)OCc2cn(nn2)CCCC1=O | 1.58% (inactive)
22 | Cc1csc(SCC(=O)Nc2ccc(C)c(S(=O)(=O)N(C)C)c2)n1 | -1.19% (inactive)
23 | COc1cccc(NC(=O)CN(C)C(=O)c2cc(Cl)nc3ccccc23)c1 | 9.02% (inactive)
24 | C[C@H](CO)N1C[C@H](C)[C@@H](CN(C)C(=O)c2cccc(F)c2)Oc2cc(-c3cncnc3)ccc2S1(=O)=O | 0.35% (inactive)
25 | C#Cc1cc(N2CCN(C(=O)c3ccoc3)CC2)n2nc(-c3cccc(Cl)c3)cc2n1 | -0.28% (inactive)

Row | SMILES | activation
26 | O=C(NN=Cc1ccc2c(c1)CCC2)c1ccccc1O | 10.6% (inactive)
27 | Cc1ccc(S(=O)(=O)/N=C2\C=C(NS(=O)(=O)c3ccc(C)cc3)C(=O)c3ccccc32)cc1 | -6.85% (inactive)
28 | CCCC(=O)Nc1ncnc2c1ncn2[C@@H]1O[C@@H]2OP(=O)(O)OC[C@H]2[C@H]1OC(=O)CCC | 49.2% (active)
29 | Cc1ccc(S(=O)(=O)N2C[C@H]3C(=O)C[C@@H](c4cccc5ccccc45)N(S(=O)(=O)c4ccc(C)cc4)[C@H]3C[C@H]2c2ccc(Cl)cc2)cc1 | 1.48% (inactive)
30 | CCCCCCNC(=O)O[C@]12C[C@@H](C(=O)OC)[C@@H](C(=O)OC)C[C@@]1(O)CN(S(=O)(=O)c1ccc(C)cc1)C2 | -13.7% (inactive)
31 | CC(C)CCC(=O)Nc1cc(S(=O)(=O)N2CCOCC2)ccc1N1CCCC1 | -1.93% (inactive)
32 | COc1ccc(C=C2CCC3C(CCCC34OCCO4)C2=O)cc1 (centres undefined) | -11.2% (inactive)
33 | CC(OC(=O)c1cccnc1Cl)C(=O)NC1CCCCC1 (centres undefined) | 0.33% (inactive)
34 | Cc1cccc(C(=O)C(O)(c2ccccc2)C2CCCCC2=O)c1 (centres undefined) | -0.27% (inactive)
35 | NS(=O)(=O)c1ccc(CNC(=O)c2cc(S(=O)(=O)N3CCOCC3)ccc2N2CCCC2)cc1 | -1.96% (inactive)
36 | Cc1ccn(CC(=O)NC2CCCN(Cc3ccccc3F)C2)n1 (centres undefined) | 3.67% (inactive)
37 | CC1CCN(C(=O)CSc2nnc(-c3ccco3)n2N)CC1 | -3.33% (inactive)
38 | Cc1ccc(-c2ccc(CN3C(C(C)C)C(=O)N(Cc4cn(CCC5OCCO5)nn4)CCS3(=O)=O)cc2)cc1 (centres undefined) | -8.79% (inactive)
39 | COc1ccc(S(=O)(=O)N(C)C[C@H]2OCc3cnnn3CCCC(=O)N([C@H](C)CO)C[C@H]2C)cc1 | 9.03% (inactive)
40 | CC1=C(C(=O)N(C)C)CC(CC(=O)NCCc2ccccn2)C(=O)N1CCC1=CCCCC1 (centres undefined) | 3.98% (inactive)
41 | CCOC(=O)c1cc(-c2sc(NC(=O)c3ccccc3)nc2C)n(-c2ccc(Br)cc2)n1 | 4.25% (inactive)
42 | CSCCC1NC(=O)N(CC(=O)Nc2cccc(S(=O)(=O)N3CCCCCC3)c2)C1=O (centres undefined) | 4.33% (inactive)
43 | O=C(COc1ccc(Br)cc1)OCC(=O)c1ccc[nH]1 | -8.33% (inactive)
44 | Cc1ccc([C@H]2N[C@]3(CCCN(Cc4ccccc4)C3=O)[C@H]3C(=O)N(Cc4ccccc4)C(=O)[C@@H]23)cc1 | 3.96% (inactive)
45 | Cc1ccn(C(CC(=O)c2ccc(Br)cc2)C(=O)O)n1 (centres undefined) | -7.77% (inactive)
46 | N#Cc1ccc(OCC(=O)Nc2nc(-c3ccccn3)cs2)cc1 | 8.97% (inactive)
47 | Cc1onc(-c2ccccc2)c1-c1nnc(COC(=O)c2ccc(N(C)C)cc2)o1 | 11.8% (inactive)
48 | Cc1ccnc(SC2CC(=O)N(c3ccccc3)C2=O)n1 (centres undefined) | 8.38% (inactive)
49 | CC1CC(NC(=S)N(C)C)CC(C)(C)C1 (centres undefined) | 7.75% (inactive)

— PubChem BioAssay AID504707 (The Scripps Research Institute Molecular Screening Center, 2011)
